Laboratory results taken from PubChem BioAssay (Tox21).
Where “and” joins values, the source holds several entries; their conditions need not be identical. Identical values can stand only once. Results filed as inconclusive are left out. A structure can be active in one record and inactive in another. Calls of active or inactive are those of the source. Unless noted, calls come from the whole dose curve; as a rule, active = well fitted curve in the direction sought with a large enough effect in the repeat runs; inconclusive = weak or mixed curves; inactive = no such curve, though single readings can be large; an effect the other way counts as inactive or inconclusive.

What was measured:
[1] = qHTS assay to identify small molecule agonists of the peroxisome proliferator-activated receptor delta (PPARd) signaling pathway - cell viability counter screen (AID 743211); note: nearly all actives have a fitted effect of over 55% in size; note: potency is the fitted concentration of half-maximal effect
In short: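 Tox21 library compounds, delivered in DMSO, were incubated 17 h with PPARd-bla HEK293H cells; cytotoxicity was taken from CellTiter-Glo luminescence read 30 min after reagent addition.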

[2] = biological target: Peroxisome proliferator-activated receptor delta (Homo sapiens) (UniProt Q03181); test: qHTS assay to identify small molecule agonists of the peroxisome proliferator-activated receptor delta (PPARd) signaling pathway (AID 743212; calls by dose curve)
Chain of Peroxisome proliferator-activated receptor delta (Homo sapiens) (Q03181 whole entry, looked up): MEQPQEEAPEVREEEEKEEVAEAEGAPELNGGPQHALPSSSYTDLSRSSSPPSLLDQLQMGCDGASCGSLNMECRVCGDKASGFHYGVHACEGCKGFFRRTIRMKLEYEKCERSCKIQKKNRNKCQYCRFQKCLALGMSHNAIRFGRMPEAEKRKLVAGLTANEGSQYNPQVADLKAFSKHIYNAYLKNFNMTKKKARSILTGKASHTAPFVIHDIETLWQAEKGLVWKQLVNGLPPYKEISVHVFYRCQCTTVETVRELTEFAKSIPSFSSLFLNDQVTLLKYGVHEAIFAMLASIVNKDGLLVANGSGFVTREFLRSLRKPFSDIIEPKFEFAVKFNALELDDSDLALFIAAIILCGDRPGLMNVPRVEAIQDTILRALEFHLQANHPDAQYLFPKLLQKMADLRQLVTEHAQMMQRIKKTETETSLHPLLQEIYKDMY
In short: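 Tox21 library screened in GeneBLAzer PPARd UAS-bla HEK293H cells. After compound treatment at 37 C, a FRET-based beta-lactamase substrate was applied for 2 h and fluorescence recorded.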

[3] = qHTS assay to identify small molecule antagonists of the peroxisome proliferator-activated receptor delta (PPARd) signaling pathway - cell viability counter screen (AID 743213); note: nearly all actives have a fitted effect of over 50% in size; note: potency is the fitted concentration of half-maximal effect
In short: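 CellTiter-Glo was added to PPARd-bla HEK293H wells following 17 h compound treatment in the presence of 300 nM L165041. Luminescence was recorded after 30 min at room temperature.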

[4] = biological target: Peroxisome proliferator-activated receptor delta (Homo sapiens) (UniProt Q03181); test: qHTS assay to identify small molecule antagonists of the peroxisome proliferator-activated receptor delta (PPARd) signaling pathway (AID 743215; active = well fitted inhibition curve with a large enough effect in the signal ratio in the repeat runs, not every such curve was filed as active; the % refers to the signal ratio;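 note: cells stimulated with agonist L165041 at 300 nM final during compound exposure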; note: potency is the fitted concentration of half-maximal effect)
In short: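 Agonist L165041 (300 nM final) added with compound to PPARd-bla HEK293H UAS-bla reporter cells; 17 h incubation at 37 C. Read-out: LiveBLAzer FRET substrate, 2 h at room temperature, fluorescence intensity.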

[5] = biological target: Bile acid receptor (Homo sapiens) (UniProt Q96RI1); test: qHTS assay to identify small molecule antagonists of the farnesoid-X-receptor (FXR) signaling pathway (AID 743217; active = well fitted inhibition curve with a large enough effect in the signal ratio in the repeat runs, not every such curve was filed as active; the % refers to the signal ratio; note: potency is the fitted concentration of half-maximal effect)
Chain of Bile acid receptor (Homo sapiens) (Q96RI1 whole entry, looked up): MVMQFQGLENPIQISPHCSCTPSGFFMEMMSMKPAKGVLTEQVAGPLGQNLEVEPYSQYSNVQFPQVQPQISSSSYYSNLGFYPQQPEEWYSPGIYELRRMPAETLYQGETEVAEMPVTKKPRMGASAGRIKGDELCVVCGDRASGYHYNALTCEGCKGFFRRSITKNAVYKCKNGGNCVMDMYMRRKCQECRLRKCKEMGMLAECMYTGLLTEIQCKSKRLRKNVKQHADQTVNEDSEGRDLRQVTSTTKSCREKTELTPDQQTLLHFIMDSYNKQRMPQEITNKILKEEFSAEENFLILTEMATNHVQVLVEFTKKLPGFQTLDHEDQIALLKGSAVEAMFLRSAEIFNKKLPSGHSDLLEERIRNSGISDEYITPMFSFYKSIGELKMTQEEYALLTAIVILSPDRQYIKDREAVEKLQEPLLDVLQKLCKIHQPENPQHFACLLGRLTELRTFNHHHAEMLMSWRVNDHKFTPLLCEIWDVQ
In short: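 Antagonist mode: chenodeoxycholic acid at 50 uM final stimulates a UAS-driven beta-lactamase reporter in HEK 293T FXR-bla cells during 16 h, 37C compound exposure. Read-out is FRET substrate fluorescence after 2 h at room temperature.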

[6] = qHTS assay to identify small molecule agonists of the farnesoid-X-receptor (FXR) signaling pathway - cell viability counter screen (AID 743218); note: nearly all actives have a fitted effect of over 45% in size; note: potency is the fitted concentration of half-maximal effect
In short: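 Viability counter screen in the same wells: CellTiter-Glo luminescence, 30 min room-temperature incubation, measured after the beta-lactamase read. Cells were GeneBLAzer FXR-UAS-bla HEK 293T, compound-treated 16 h at 37C.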

[7] = biological target: Bile acid receptor (Homo sapiens) (UniProt Q96RI1); test: qHTS assay to identify small molecule agonists of the farnesoid-X-receptor (FXR) signaling pathway (AID 743220; active = well fitted activation curve with a large enough effect in the signal ratio in the repeat runs, not every such curve was filed as active; the % refers to the signal ratio)
In short: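 FXR-UAS-bla HEK 293T cells carrying a UAS-driven beta-lactamase reporter were plated for 5 h at 37C/5% CO2, then exposed to DMSO-dissolved Tox21 10K compounds for 16 h at 37C. A LiveBLAzer B/G FRET substrate was loaded for 2 h at room temperature before fluorescence reading.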

[8] = qHTS assay to identify small molecule antagonists of the farnesoid-X-receptor (FXR) signaling pathway - cell viability counter screen (AID 743221; active = well fitted cell-killing curve with a large enough effect in the repeat runs, not every such curve was filed as active; note: nearly all actives have a fitted effect of over 50% in size; note: potency is the fitted concentration of half-maximal effect)
In short: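 Cytotoxicity is taken from ATP luminescence (CellTiter-Glo, 30 min, room temperature) in FXR-bla HEK 293T cells previously incubated 16 h at 37 C with compound and chenodeoxycholic acid at 50 uM final.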

[9] = biological target: Vitamin D3 receptor (Homo sapiens) (UniProt P11473); test: qHTS assay to identify small molecule agonists of the vitamin D receptor (VDR) signaling pathway (AID 743222; calls by dose curve)
Chain of Vitamin D3 receptor (Homo sapiens) (P11473 whole entry, looked up): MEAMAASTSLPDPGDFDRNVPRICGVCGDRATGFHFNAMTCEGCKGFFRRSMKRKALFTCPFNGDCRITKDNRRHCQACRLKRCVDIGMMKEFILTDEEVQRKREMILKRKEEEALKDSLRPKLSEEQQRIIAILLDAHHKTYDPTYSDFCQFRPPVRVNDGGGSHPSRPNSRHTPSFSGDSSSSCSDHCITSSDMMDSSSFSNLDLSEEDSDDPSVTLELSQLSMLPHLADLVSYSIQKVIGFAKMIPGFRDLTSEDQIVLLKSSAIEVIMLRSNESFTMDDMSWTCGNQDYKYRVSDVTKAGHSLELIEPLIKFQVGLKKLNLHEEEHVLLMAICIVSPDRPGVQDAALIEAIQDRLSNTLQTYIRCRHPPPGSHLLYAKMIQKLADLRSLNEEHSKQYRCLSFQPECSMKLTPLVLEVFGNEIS
In short: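 Agonist mode, beta-lactamase reporter: fluorescence from LiveBLAzer B/G FRET substrate (2 h, room temperature) read after 16 h compound treatment at 37 C of VDR-bla cells, which were pre-incubated 4 h after seeding.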

[10] = biological target: Vitamin D3 receptor (Homo sapiens) (UniProt P11473); test: qHTS assay to identify small molecule antagonists of the vitamin D receptor (VDR) signaling pathway (AID 743223; active = well fitted inhibition curve with a large enough effect in the signal ratio in the repeat runs, not every such curve was filed as active; the % refers to the signal ratio)
In short: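 Quantitative HTS in VDR-bla reporter cells stimulated with 1alpha,25-dihydroxyvitamin D3, 3 nM final. Compound exposure 16 h, 37C, 5% CO2. Read-out: beta-lactamase FRET substrate fluorescence, 2 h RT.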

[11] = qHTS assay to identify small molecule agonists of the vitamin D receptor (VDR) signaling pathway - cell viability counter screen (AID 743224); note: nearly all actives have a fitted effect of over 50% in size; note: potency is the fitted concentration of half-maximal effect
In short: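 Counter screen run in the same wells as the VDR-bla reporter assay: CellTiter-Glo luminescence, 30 min at room temperature, after 16 h compound treatment at 37C of cells pre-plated for 4 h.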

[12] = qHTS assay to identify small molecule antagonists of the vitamin D receptor (VDR) signaling pathway - cell viability counter screen (AID 743225); note: nearly all actives have a fitted effect of over 50% in size; note: potency is the fitted concentration of half-maximal effect
In short: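 Same-well multiplex: following 16 h treatment of HEK 293T cells carrying a UAS-driven beta-lactamase reporter with compound and agonist (3 nM final), and a 2 h FRET substrate step, CellTiter-Glo was added and luminescence read after 30 min.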

[13] = qHTS assay to identify small molecule agonists of the NFkB signaling pathway (AID 1159509; active = well fitted curve in the direction sought with a large enough effect in the signal ratio in the repeat runs, not every such curve was filed as active; the % refers to the signal ratio; note: series mostly up to about 61 µM)
In short: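 Pathway activation was measured in ME-180 cells stably expressing beta-lactamase under NF-kB response element control. Substrate cleavage was read as the 460/530 nm emission shift after 5 hr compound incubation.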

[14] = qHTS assay to identify small molecule agonists of the NFkB signaling pathway - cell viability counter screen (AID 1159515; calls by dose curve; note: series mostly up to about 61 µM; nearly all actives have a fitted effect of over 55% in size)
In short: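 Read by CellTiter-Glo luminescence (30 min, room temperature) in the wells also used for the beta-lactamase FRET read. ME-180 NFkB-bla cells at 2,000 per well were plated overnight, then exposed to compound for 5 hr at 37 C.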

[15] = qHTS assay to identify small molecule agonists of the endoplasmic reticulum stress response signaling pathway (AID 1159516; active = well fitted activation curve with a large enough effect in the signal ratio in the repeat runs, not every such curve was filed as active; the % refers to the signal ratio)
In short: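 Ratiometric FRET readout (405 nm excitation; 460 and 530 nm emission) of a beta-lactamase gene driven by the ER stress response element, after 2 hr substrate loading. HeLa ESRE-bla cells were seeded overnight and treated with compounds for only 5 hr at 37 C.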

[16] = qHTS assay to identify small molecule agonists of the endoplasmic reticulum stress response signaling pathway - cell viability counter screen (AID 1159517; calls by dose curve)
In short: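 In parallel with the ESRE reporter read, cytotoxicity was scored by CellTiter-Glo luminescence (30 min, room temperature) on HeLa ESRE-bla cells dosed for 5 hr.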

[17] = qHTS assay to identify small molecule antagonists of the retinoid-related orphan receptor gamma (ROR-gamma) signaling pathway - cell viability counter screen (AID 1159520); note: nearly all actives have a fitted effect of over 50% in size
In short: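 Tet-on ROR gamma CHO cells were given compounds for 2 hr, then doxycycline hyclate at 1 uM final, and incubated 16 hr at 37 C. Viability was measured as ATP content by CellTiter-Glo luminescence.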

[18] = biological target: Nuclear receptor ROR-gamma (Homo sapiens) (UniProt P51449); test: qHTS assay to identify small molecule antagonists of the retinoid-related orphan receptor gamma (ROR-gamma) signaling pathway (AID 1159521; note: nearly all actives have a fitted effect of over 50% in size; note: potency is the fitted concentration of half-maximal effect)
In short: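 Inducible-expression reporter assay: doxycycline (1 uM final) switched on RORγ in CHO cells bearing a ROR response element-luciferase construct, with test compounds present from 2 h beforehand. Decreased luminescence after 16 h defined antagonist activity.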

[19] = qHTS assay to identify small molecule agonists of the AP-1 signaling pathway - cell viability counter screen (AID 1159525; calls by dose curve; note: nearly all actives have a fitted effect of over 55% in size)
In short: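 Same-well cytotoxicity counter screen of the Tox21 10K library in ME-180 cells. The readout is ATP-dependent luminescence after 5 h compound treatment. Data are normalised to DMSO and tetra n-octyl ammonium bromide controls.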

[20] = qHTS assay to identify small molecule agonists of the AP-1 signaling pathway (AID 1159526; calls by dose curve)

Measured: Potency

CCCCCCCCOC(=O)c1ccccc1C(=O)OCCCCCCCC
inactive: all assays above

Cc1cccc(N)c1N
not listed: [1] | [2] | [3] | [4] | [10] | [19]
inactive: all other assays above

C=C(C)[C@H]1Cc2c(ccc3c2O[C@@H]2COc4cc(OC)c(OC)cc4[C@@H]2C3=O)O1
4.9 µM (active) and inactive: [4]
active: [5] 750 nM | [18] 34.8 nM and 770 nM and 10.6 nM
not listed: [1] | [3] | [9] | [10] | [11] | [19]
inactive: all other assays above

c1ccc(-c2cccc(-c3ccccc3)c2)cc1
not listed: [2] | [4] | [9] | [10] | [14]
inactive: all other assays above

CC(C)Oc1cc(-n2nc(C(C)(C)C)oc2=O)c(Cl)cc1Cl
inactive and 49 µM (active): [8]
inactive and 27.5 µM (active): [3]
inactive and 38.9 µM (active): [6]
active: [1] 15.5 µM | [11] 12.3 µM | [12] 13.8 µM
not listed: [2] | [5] | [18]
inactive: all other assays above

CCCCCCCCC(=O)NCc1ccc(O)c(OC)c1
not listed: [1] | [5] | [7] | [15]
inactive: all other assays above

NCc1cccnc1
not listed: [14]
inactive: all other assays above

Nc1ccc(-c2ccc(N)c(N)c2)cc1N
active: [18] 27.2 µM
not listed: [3] | [4] | [10] | [15] | [19] | [20]
inactive: all other assays above
